Assay [1] deals with RAC-alpha serine/threonine-protein kinase (Homo sapiens) (UniProt P31749). Particulars: at 0.1 µM.
Assay [2] has the same target. As to conditions: at 1 µM.
Assay [3] has as its target RAC-beta serine/threonine-protein kinase (Homo sapiens) (UniProt P31751). As to conditions: at 0.1 µM.
The target is the same in assay [4]. As to conditions: at 1 µM.
Assay [5] has as its target RAC-gamma serine/threonine-protein kinase (Homo sapiens) (UniProt Q9Y243). As to conditions: at 0.1 µM.
For assay [6] the target is unchanged. Particulars: at 1 µM.
Assay [7] addresses G protein-coupled receptor kinase 6 (Homo sapiens) (UniProt P43250). Particulars: at 0.1 µM.
Assay [8] shares this target. As to conditions: at 1 µM.
The target in assay [9] is T1, Rhodopsin kinase GRK7 (Homo sapiens) (UniProt Q8WTQ7).
T1 sequence (whole entry): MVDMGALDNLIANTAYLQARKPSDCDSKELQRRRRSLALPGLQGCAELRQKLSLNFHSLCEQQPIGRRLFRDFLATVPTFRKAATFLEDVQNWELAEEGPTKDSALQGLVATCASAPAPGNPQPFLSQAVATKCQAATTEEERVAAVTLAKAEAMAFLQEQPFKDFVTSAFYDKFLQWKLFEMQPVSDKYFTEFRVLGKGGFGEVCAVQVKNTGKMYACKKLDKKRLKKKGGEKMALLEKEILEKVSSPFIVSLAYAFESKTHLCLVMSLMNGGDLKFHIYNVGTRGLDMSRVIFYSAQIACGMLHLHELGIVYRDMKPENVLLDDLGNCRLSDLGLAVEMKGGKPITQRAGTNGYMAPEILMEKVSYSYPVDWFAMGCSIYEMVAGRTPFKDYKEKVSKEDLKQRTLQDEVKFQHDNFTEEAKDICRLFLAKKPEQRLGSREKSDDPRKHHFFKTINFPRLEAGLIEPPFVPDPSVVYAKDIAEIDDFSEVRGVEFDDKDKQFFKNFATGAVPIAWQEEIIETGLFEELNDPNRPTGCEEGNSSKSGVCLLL
As to conditions: at 0.1 µM.

Assay [10] concerns the target T1, Rhodopsin kinase GRK7 (Homo sapiens). As to conditions: at 1 µM.
Assay [11] has as its target Serine/threonine-protein kinase MRCK alpha (Homo sapiens) (UniProt Q5VT25). Particulars: at 0.1 µM.
Assay [12] shares this target. Particulars: at 1 µM.
Assay [13] deals with Serine/threonine-protein kinase MRCK beta (Homo sapiens) (UniProt Q9Y5S2). Particulars: at 0.1 µM.
Assay [14] has the same target. As to conditions: at 1 µM.
Assay [15] has as its target Ribosomal protein S6 kinase alpha-5 (Homo sapiens) (UniProt O75582). As to conditions: at 0.1 µM.
The target is the same in assay [16]. Particulars: at 1 µM.
For assay [17], the target named is Ribosomal protein S6 kinase alpha-4 (Homo sapiens) (UniProt O75676). As to conditions: at 0.1 µM.
The target is the same in assay [18]. Particulars: at 1 µM.
Assay [19] addresses Ribosomal protein S6 kinase beta-1 (Homo sapiens) (UniProt P23443). As to conditions: at 0.1 µM.
Assay [20] has the same target. Particulars: at 1 µM.

SMILES strings stand for the structures.

In general, inhibition refers to the change of the read-out against control, counted positive when it falls.

Sequence of RAC-beta serine/threonine-protein kinase (Homo sapiens) (P31751 whole entry): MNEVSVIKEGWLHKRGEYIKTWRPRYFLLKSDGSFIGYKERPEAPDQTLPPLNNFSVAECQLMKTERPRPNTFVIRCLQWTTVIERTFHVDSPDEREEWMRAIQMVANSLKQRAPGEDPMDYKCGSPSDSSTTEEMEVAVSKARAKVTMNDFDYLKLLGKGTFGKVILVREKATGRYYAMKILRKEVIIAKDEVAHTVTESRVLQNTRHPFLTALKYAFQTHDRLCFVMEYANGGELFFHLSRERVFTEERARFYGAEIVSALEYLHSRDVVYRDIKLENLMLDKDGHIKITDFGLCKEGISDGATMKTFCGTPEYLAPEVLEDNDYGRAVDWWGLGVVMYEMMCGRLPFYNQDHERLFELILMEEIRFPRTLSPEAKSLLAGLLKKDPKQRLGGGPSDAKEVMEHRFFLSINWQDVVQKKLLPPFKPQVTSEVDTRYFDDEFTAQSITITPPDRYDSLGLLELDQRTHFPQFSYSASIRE
Sequence of Ribosomal protein S6 kinase beta-1 (Homo sapiens) (P23443 whole entry, looked up): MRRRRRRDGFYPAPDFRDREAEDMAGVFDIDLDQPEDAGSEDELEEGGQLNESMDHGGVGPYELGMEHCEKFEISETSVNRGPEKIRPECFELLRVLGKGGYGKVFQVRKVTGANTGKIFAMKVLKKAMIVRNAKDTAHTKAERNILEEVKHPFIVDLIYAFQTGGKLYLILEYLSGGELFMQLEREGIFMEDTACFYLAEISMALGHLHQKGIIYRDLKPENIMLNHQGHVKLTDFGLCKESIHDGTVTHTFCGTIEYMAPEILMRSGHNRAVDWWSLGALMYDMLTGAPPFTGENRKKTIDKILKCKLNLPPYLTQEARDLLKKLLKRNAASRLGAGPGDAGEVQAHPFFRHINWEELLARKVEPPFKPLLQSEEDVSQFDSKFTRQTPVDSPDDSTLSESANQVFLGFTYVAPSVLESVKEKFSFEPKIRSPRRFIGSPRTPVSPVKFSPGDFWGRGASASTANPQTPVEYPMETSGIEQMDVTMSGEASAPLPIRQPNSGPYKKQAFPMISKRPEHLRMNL
Sequence of G protein-coupled receptor kinase 6 (Homo sapiens) (P43250 whole entry, looked up): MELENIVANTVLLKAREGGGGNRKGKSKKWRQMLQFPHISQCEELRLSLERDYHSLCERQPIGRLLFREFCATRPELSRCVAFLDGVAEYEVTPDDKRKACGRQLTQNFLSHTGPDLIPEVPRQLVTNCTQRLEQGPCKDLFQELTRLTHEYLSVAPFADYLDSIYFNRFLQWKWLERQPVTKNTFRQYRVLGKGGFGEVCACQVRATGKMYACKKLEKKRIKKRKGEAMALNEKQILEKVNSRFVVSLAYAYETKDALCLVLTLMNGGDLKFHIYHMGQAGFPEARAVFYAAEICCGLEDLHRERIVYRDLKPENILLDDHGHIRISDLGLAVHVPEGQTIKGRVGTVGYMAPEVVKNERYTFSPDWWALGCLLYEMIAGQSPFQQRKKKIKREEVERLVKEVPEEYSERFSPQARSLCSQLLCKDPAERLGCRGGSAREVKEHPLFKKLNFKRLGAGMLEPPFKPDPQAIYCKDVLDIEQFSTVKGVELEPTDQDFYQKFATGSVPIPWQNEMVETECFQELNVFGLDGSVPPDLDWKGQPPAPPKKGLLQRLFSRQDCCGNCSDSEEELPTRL
Sequence of Ribosomal protein S6 kinase alpha-5 (Homo sapiens) (O75582 whole entry, looked up): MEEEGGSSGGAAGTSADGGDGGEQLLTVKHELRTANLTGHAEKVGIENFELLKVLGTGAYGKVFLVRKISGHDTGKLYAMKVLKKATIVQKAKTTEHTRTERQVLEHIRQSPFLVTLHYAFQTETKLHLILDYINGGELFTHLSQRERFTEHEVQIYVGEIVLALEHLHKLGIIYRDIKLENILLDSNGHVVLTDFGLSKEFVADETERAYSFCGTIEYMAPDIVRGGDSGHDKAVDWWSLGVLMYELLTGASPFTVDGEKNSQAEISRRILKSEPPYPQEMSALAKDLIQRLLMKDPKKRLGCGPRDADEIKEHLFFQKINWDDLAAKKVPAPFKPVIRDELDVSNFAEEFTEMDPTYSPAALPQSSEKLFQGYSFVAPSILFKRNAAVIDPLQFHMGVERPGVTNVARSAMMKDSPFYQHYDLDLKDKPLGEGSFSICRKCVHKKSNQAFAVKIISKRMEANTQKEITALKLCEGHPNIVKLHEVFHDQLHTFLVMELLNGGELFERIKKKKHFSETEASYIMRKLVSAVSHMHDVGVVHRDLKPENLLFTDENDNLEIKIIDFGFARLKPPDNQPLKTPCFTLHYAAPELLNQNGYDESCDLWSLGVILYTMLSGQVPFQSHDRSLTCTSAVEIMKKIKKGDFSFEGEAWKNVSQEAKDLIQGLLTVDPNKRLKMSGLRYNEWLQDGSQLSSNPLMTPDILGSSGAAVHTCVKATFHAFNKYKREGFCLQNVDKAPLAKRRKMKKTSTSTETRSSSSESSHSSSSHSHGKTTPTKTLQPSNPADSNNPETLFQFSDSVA
Sequence of Serine/threonine-protein kinase MRCK beta (Homo sapiens) (Q9Y5S2 whole entry): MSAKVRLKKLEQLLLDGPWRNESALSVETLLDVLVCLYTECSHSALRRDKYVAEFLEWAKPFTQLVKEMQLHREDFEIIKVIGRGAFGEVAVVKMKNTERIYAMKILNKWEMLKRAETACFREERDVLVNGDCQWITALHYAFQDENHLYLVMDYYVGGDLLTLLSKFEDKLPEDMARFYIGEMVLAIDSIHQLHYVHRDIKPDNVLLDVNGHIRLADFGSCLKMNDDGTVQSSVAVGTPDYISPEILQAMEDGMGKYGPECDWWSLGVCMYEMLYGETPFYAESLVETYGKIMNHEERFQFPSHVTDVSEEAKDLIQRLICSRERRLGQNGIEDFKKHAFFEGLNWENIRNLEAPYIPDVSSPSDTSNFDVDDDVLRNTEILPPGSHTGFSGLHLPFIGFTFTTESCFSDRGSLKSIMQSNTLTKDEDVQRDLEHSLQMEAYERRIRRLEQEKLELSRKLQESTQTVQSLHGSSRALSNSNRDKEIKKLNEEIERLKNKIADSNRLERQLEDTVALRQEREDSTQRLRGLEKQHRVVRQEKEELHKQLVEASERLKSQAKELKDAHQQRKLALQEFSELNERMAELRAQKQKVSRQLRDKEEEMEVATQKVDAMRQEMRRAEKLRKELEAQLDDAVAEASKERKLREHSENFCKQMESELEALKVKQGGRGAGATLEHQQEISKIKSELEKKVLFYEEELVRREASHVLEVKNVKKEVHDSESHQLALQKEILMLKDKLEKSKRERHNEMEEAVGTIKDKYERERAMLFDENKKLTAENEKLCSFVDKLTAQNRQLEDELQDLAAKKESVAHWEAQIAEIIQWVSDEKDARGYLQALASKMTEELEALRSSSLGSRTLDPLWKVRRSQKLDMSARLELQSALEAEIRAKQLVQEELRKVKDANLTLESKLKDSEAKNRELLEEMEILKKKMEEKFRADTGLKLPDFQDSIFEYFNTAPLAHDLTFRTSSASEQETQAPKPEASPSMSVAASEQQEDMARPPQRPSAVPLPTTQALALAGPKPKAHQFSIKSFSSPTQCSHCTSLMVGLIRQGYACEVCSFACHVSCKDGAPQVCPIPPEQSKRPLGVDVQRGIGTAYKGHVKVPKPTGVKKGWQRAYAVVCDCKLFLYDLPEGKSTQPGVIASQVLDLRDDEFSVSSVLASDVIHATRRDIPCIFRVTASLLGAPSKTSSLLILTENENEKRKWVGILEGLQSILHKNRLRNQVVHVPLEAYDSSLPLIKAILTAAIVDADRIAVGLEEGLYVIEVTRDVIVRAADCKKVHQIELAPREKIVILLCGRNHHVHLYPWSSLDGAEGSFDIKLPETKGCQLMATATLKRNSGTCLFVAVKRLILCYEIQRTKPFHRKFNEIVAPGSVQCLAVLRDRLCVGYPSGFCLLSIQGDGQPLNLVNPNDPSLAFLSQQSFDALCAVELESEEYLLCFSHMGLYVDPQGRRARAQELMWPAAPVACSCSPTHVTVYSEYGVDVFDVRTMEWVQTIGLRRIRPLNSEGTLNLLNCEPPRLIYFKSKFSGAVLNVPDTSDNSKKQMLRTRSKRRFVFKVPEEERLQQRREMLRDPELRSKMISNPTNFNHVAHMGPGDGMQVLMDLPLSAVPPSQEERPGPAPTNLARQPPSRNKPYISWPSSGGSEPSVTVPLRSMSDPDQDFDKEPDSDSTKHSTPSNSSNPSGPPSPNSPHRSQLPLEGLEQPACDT
Sequence of Ribosomal protein S6 kinase alpha-4 (Homo sapiens) (O75676 whole entry, looked up): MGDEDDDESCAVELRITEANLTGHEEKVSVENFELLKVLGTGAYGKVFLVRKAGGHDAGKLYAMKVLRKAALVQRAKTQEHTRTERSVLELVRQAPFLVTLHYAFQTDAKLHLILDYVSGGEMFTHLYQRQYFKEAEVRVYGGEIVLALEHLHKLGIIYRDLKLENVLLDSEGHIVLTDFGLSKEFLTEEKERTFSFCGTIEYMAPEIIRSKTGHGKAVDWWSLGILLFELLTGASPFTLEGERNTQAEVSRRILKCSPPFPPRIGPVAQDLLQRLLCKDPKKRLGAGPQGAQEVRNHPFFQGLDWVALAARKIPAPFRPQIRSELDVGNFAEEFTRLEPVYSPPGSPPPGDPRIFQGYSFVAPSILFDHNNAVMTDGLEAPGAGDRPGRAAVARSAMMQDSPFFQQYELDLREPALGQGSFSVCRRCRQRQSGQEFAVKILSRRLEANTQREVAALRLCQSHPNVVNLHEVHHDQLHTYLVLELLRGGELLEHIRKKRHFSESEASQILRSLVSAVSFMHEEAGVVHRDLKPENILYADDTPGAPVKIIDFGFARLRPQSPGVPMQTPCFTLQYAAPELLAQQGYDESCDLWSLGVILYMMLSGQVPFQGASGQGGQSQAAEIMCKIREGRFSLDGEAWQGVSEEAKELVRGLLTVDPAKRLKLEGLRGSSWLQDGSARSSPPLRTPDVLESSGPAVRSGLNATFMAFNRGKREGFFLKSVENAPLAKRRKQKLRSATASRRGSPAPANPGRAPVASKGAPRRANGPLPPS

Consider `CC(C)c1ccc(Nc2nccc(-c3cnn4ncccc34)n2)cc1`, for which the inhibition in assay [1] came to 0.38%; in assay [2], 0.64%; in assay [3], 1.28%; in assay [4], 1.13%; in [5], 1.09%; in assay [6] it was 1.51%. The inhibition in [7] is 4.74%; in assay [8], 3.14%; in assay [9], 2.17%; in assay [10], 3.19%; in [11], -1.68%; in assay [12], -0.92%. In addition, the inhibition in assay [13] is -1.18%; in [14], -0.74%; in assay [15] it was 0.84%; in [16], 1.36%; in assay [17] it was 1.31%; in assay [18], 2.98%. Further, the inhibition in [19] turned out to be 0.78%; in [20] it was 1.58%.

Consider `O=C1Nc2ccc(-c3cccnc3)cc2C1=Cc1cc(Br)c(O)c(Br)c1`, for which the inhibition in assay [1] is 1.65%; in assay [2], 2.74%; in assay [3], 1.49%; in [4], 2.84%; in assay [5], 1.24%; in assay [6] it was 1.67%. Further, the inhibition was 11.3% in assay [7]; 46.1% in assay [8]; 20% in assay [9]; 60.3% in assay [10]; 0.24% in [11]; -0.62% in assay [12]. Further, the inhibition was 0.92% in assay [13]; 1.01% in [14]; 3.3% in [15]; 3.39% in [16]; 0.89% in assay [17]; 2.67% in assay [18]. In addition, the inhibition is 2.32% in assay [19] and 2.15% in [20].

For `Cc1ccc(Nc2ccnc(Nc3cccc(C(N)=O)c3)n2)cc1O`, the inhibition in [1] is -3.35%; in assay [2], -2.06%; in [3], -1.66%; in [4], -2.15%; in assay [5] it was -2.03%; in assay [6], -1.07%. For the same compound, the inhibition in [7] is 1.49%; in assay [8], 6.26%; in assay [9] it was 1.62%; in [10], 0.17%; in assay [11], -0.17%; in assay [12], 1.81%. The inhibition was -0.24% in assay [13]; -0.07% in [14]; 1.2% in assay [15]; 1.01% in [16]; 2.41% in assay [17]; 4.49% in assay [18]. In addition, the values for the inhibition in [19] and in assay [20] were 1.61% and 6.47%, respectively.

For `CN(C)C(=O)O[C@H]1CN[C@H](C#Cc2cc3ncnc(Nc4ccc(OCc5cccc(F)c5)c(Cl)c4)c3s2)C1`, the inhibition in [1] is 0.44%; in assay [2], 1.13%; in assay [3], 1.82%; in [4], 1.59%; in assay [5] it was 1.22%; in assay [6], -1.3%. For the same compound, the inhibition in [7] is 3.73%; in assay [8], 0.78%; in assay [9], 2.97%; in [10], 8.33%; in assay [11], -0.3%; in assay [12] it was -0.73%. Further, the inhibition came to 0.58% in assay [13]; 2.77% in assay [14]; 2.4% in assay [15]; 4.95% in assay [16]; 0.06% in assay [17]; 4.03% in [18]. Besides, the inhibition stood at 0.89% in assay [19] and 2.08% in assay [20].

Regarding `CS(=O)(=O)Nc1cccc(-c2ccc3c(NC(=O)C4CC4)n[nH]c3c2)c1`, the inhibition was 0.47% in assay [1]; -0.39% in [2]; 0.26% in assay [3]; 0.15% in [4]; 0.35% in assay [5]; -2.8% in [6]. Further, the inhibition was 1.58% in assay [7]; -0.72% in assay [8]; 0.25% in [9]; 2.21% in assay [10]; 1.58% in assay [11]; 2.47% in assay [12]. Also, the inhibition was determined as 0.84% in assay [13]; 1.32% in assay [14]; 1.49% in [15]; 1.04% in assay [16]; 0.62% in assay [17]; 2.85% in assay [18]. In addition, the inhibition was 1.15% in assay [19] and 1.9% in assay [20].

For `COc1ccc2ncnc(Nc3ccc(OCc4ccccc4)cc3)c2c1`, the inhibition in assay [1] was 0.35%; in assay [2] it was -0.14%; in assay [3], 0.26%; in assay [4] it was 0.34%; in [5], 0.84%; in assay [6], 1.52%. Also, the inhibition in assay [7] worked out at 1.69%; in assay [8], 5.27%; in assay [9] it was 2.31%; in assay [10] it was 6.57%; in assay [11], 0.54%; in assay [12], 2.68%. Besides, the inhibition in assay [13] was 0.54%; in [14] it was 0.8%; in assay [15] it was 1.25%; in assay [16], 0.63%; in [17], -3.48%; in assay [18], 1.47%. The figures for the inhibition in [19] and in assay [20] were 1.08% and 0.96%, respectively.

Regarding `OCc1ccc(-c2nc(-c3ccccn3)c(-c3ccc4c(c3)OCO4)[nH]2)cc1`, the inhibition is 1.19% in assay [1]; 1.53% in [2]; 2.08% in assay [3]; 2.51% in assay [4]; 1.57% in [5]; 0.86% in assay [6]. Besides, the inhibition in assay [7] was 0.03%; in assay [8], 1.18%; in assay [9], 2.93%; in assay [10] it was -2.28%; in [11], 0.27%; in [12] it was -0.19%. The inhibition in assay [13] came out at 0.91%; in assay [14], 1.33%; in [15] it was 4.12%; in assay [16], 3.7%; in assay [17] it was 1.01%; in assay [18], 3.89%. For the same compound, the inhibition in [19] was 2.09%; in assay [20] it was 3.2%.

(Values after ChEMBL document CHEMBL1961873, “Compounds: GSK PKIS; Assays: Nanosyn kinase panel” (2012).)
